CF NFkB block: blocks PAF-induced NF-kB reporter in cystic fibrosis cells; KKLEB NF-kB-GFP reporter, GFP fluorescence overnight; inhibition, % at 5 µM; actives 0.86% (n = 360,000);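 active = at least 50% inhibition at 5 µM, scaled per plate between neutral and stimulator controls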;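 note: PAF is a Pseudomonas aeruginosa culture filtrate used as stimulus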
Peg3 prom inh: inhibitors of Peg3 promoter; HeLa PEG-Prom luciferase reporter, luminescence, overnight; inhibition, % at 20 µM; actives 1.7% (n = 360,000); AID 588405;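 active = inhibition of at least 50% at 20 µM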
KKLEB cytotox: counter-screen for CF NF-kB inhibitors: cytotoxicity. KKLEB CF airway cells viability, ATPlite luminescence, overnight; active compounds read low; cells stimulated with P. aeruginosa culture filtrate. actives 0.36% (n = 360,000). activity change (cytotoxicity), % at 5 µM;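 active = corrected activity change at or below -50% at 5 µM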
MITF TRPM1 inh: reduces MITF-dependent TRPM1 promoter luciferase signal | SK-MEL-5 TRPM1 promoter luciferase, 24 h | inhibition, % at 12.5 µM | actives 0.83% (n = 330,000);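 active = mean inhibition across replicates of 60% or more, whatever share of single replicates reaches that level; inconclusive = some that reach 60%, reason not given; inactive = mean inhibition across replicates below 60%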
HIF-2a block: inhibitors of HIF-2a; 786-0 RCC cells HIF-2a reporter, luciferase luminescence, overnight; inhibition, % at 18.8 µM; actives 0.72% (n = 360,000); AID 624352;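 active = inhibition of the luminescence signal of 40% or more relative to plate controls, in a single-dose primary screen at 18.75 µM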
Shn3 inh set2: Schnurri-3 reporter inhibition in Clone20 osteoblasts. Clone20 osteoblast Shn3 3'UTR firefly luciferase, 24 h. AID 588674. actives 0.52% (n = 360,000). inhibition, % at 12.5 µM;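 active = mean inhibition of at least 75% with every replicate also reaching 75%; inconclusive = mean inhibition at least 75% but some replicate below; inactive = mean inhibition below 75%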
Large screens that a line does not name were inactive. Shown are actives, neighbours in structure and some others; about 2.8% of the full set was active somewhere.

CCCCCCn1c(=O)c(C(=O)Nc2cnccn2)c(O)c2ccccc21	MITF TRPM1 inh 73
C=CCN1CC[C@]23c4c5ccc(O)c4OC2C(=O)CC[C@@]3(O)C1C5 (stereo partly drawn)	none
CN1CN(c2ccccc2)C2(CCN(CCCSc3ccccc3NC(=O)/C=C/c3ccccc3)CC2)C1=O	MITF TRPM1 inh 69
Cc1ccc(OC(F)F)c(N2C(=O)C3C4CCC(O4)C3C2=O)c1 (stereo not drawn)	none
C[C@]12CCC3C(CC[C@H]4C[C@H](O)CC[C@]34C)C1C[C@H](O)[C@@H]2O (stereo partly drawn)	none
COCc1cc(OC(=O)N(C)C)nc(-c2ccccc2)n1	none
Cc1ccc(Cn2cc(C=O)c3ccccc32)cc1	Peg3 prom inh 63
CCN(CC)CCC(=O)O[C@H]1CC[C@]2(C)C3CC[C@@]4(C)C(CC[C@]4(C)O)C3CC[C@H]2C1 (stereo partly drawn)	none
Cc1ccccc1-n1c(O)c(/C=C2/C(c3ccccc3)=Nc3ccccc32)c(=O)[nH]c1=O	HIF-2a block 64
O=Cc1cn(Cc2ccccc2[N+](=O)[O-])c2ccccc12	none
Cc1cccc(CCNCc2cc3cccc(C)c3[nH]c2=O)c1	none
Cc1cc(Cl)nc(N)n1	none
CCOc1ccc(Cl)cc1CNCCc1ccccc1F	Peg3 prom inh 74
CC1=C(O)C(=O)C=C2C1=CC=C1C2(C)CCC2(C)C3CC(C)(C(=O)O)CCC3(C)CCC12C (stereo not drawn)	CF NFkB block 78, Peg3 prom inh 105, KKLEB cytotox -75, MITF TRPM1 inh 94, HIF-2a block 92, Shn3 inh set2 95
O=Cc1c(C(=O)O)n(Cc2ccc(F)cc2Cl)c2ccccc12	none
CCCCCc1nc2c(c(=O)c3ccccc3n2C)c(=O)n1C1CCCCCC1	Peg3 prom inh 72, Shn3 inh set2 90
CCOC(=O)[C@]12Cc3ccc4ccccc4c3[C@H]1N(Cc1ccccc1)C(=O)c1ccccc12	none (no result: CF NFkB block, Peg3 prom inh, KKLEB cytotox, MITF TRPM1 inh, Shn3 inh set2)
Cc1ccc(C(O)(c2ccc(C)c(C)c2)C2CN3CCC2CC3)cc1C (stereo not drawn)	Peg3 prom inh 98, MITF TRPM1 inh 83
NCCc1ccc(OCc2ccccc2)c(OCc2ccccc2)c1	Peg3 prom inh 107, MITF TRPM1 inh 98
Cc1[nH]n(-c2ccccc2)c(=O)c1C(c1ccc([N+](=O)[O-])cc1)c1c(C)[nH]n(-c2ccccc2)c1=O	CF NFkB block 55
Cc1ccccc1C(O)(Cc1ccccc1)C1CN2CCC1CC2 (stereo not drawn)	none
O=[N+]([O-])O[C@H]1CO[C@H]2[C@@H]1OC[C@H]2O[N+](=O)[O-]	none
COc1ccc(/C=C/C(=O)NC(=S)N2C[C@H]3C[C@H](C2)c2cccc(=O)n2C3)cc1OC	none
CCc1ccc(CNCCc2ccc(F)cc2)cc1	none
CCCC[n+]1cc(=N)o[n-]1	none
Cc1ccc(OC(=O)N(C)C[C@@H]2OCc3cnnn3CCCC(=O)N([C@@H](C)CO)C[C@@H]2C)cc1	none (no result: MITF TRPM1 inh)
CN(C)c1ccc(-[n+]2c(-c3ccccc3)cc(-c3ccccc3)cc2-c2ccccc2)cc1	Peg3 prom inh 72, MITF TRPM1 inh 92, Shn3 inh set2 94
CC1OC(OC2C(O)CC(OC3C(O)CC(OC4CCC5(C)C(CCC6C5CCC5(C)C(C7=CC(=O)OC7)C(O)CC65O)C4)OC3C)OC2C)CC(O)C1O (stereo not drawn)	CF NFkB block 70, Peg3 prom inh 107, KKLEB cytotox -54, MITF TRPM1 inh 70, HIF-2a block 72
Cc1c2ccncc2c(C)c2c1[nH]c1ccccc12	CF NFkB block 83, Peg3 prom inh 102, MITF TRPM1 inh 89
O=C1NC(=O)N(c2ccccc2)C(=O)/C1=C\C=C\c1ccccc1	Peg3 prom inh 61, MITF TRPM1 inh 74, HIF-2a block 82
O=c1[nH]c2ccccc2n1C1CCN(C(c2cccs2)c2nnnn2-c2ccc3c(c2)OCCO3)CC1 (stereo not drawn)	CF NFkB block 87, Peg3 prom inh 77, KKLEB cytotox -79 (no result: MITF TRPM1 inh)
CC(C)(C)c1cc(C=C(C#N)C#N)cc(C(C)(C)C)c1O	Peg3 prom inh 56, MITF TRPM1 inh 84, Shn3 inh set2 93
Cc1cc(C)cc(N2C(=O)NC(=O)/C(=C\C=C\c3ccco3)C2=O)c1	Peg3 prom inh 67, MITF TRPM1 inh 94, HIF-2a block 40
CC1CC(C)OP(=O)(OCCC#N)O1 (stereo not drawn)	none
CC(C)CN1Cc2cc(-c3cccc(F)c3)ccc2-n2nncc2C1	none (no result: MITF TRPM1 inh)
CC12CCC(O)CC1CCC1C2CCC2(C)C(C(=O)CO)CCC12 (stereo not drawn)	none (no result: MITF TRPM1 inh)
CC(=O)OC1CC(OC2C(O)CC(OC3C(O)CC(OC4CCC5(C)C(CCC6C5CCC5(C)C(C7=CC(=O)OC7)C(O)CC65O)C4)OC3C)OC2C)OC(C)C1OC1OC(CO)C(O)C(O)C1O (stereo not drawn)	CF NFkB block 91, Peg3 prom inh 108, KKLEB cytotox -53, MITF TRPM1 inh 86, HIF-2a block 69
COC(=O)C1=C(c2ccc(-c3ccccc3)c(F)c2)C[C@@H]2CC[C@H]1N2C(=O)NCc1cccc2ccccc12	none (no result: MITF TRPM1 inh)
COc1cc2c3cc1Oc1cc(ccc1O)C[C@@H]1c4c(cc(OC)c(O)c4Oc4cccc(c4)C[C@@H]3N(C)CC2)CC[N+]1(C)C	none
COc1ccc(N=Cc2c(O)n(Cc3ccccc3)c(=S)[nH]c2=O)c(OC)c1	Peg3 prom inh 54
Cc1ccc(-c2cc(-c3ccccc3)cc(-c3ccccc3)[n+]2-c2ccccc2)cc1	Peg3 prom inh 100, MITF TRPM1 inh 103, Shn3 inh set2 98
O=c1oc2ccccc2c(O)c1[C@H]1c2ccc(O)cc2Oc2c1c(=O)oc1ccccc21	none
CCCN1CCc2cc(O)cc3c2[C@H]1Cc1ccc(O)c(O)c1-3	none
O=C1NC2C(=CC(O)C(O)C2O)c2cc3c(cc21)OCO3 (stereo not drawn)	CF NFkB block 78, Peg3 prom inh 98, MITF TRPM1 inh 67, Shn3 inh set2 90
CSCCC(c1nnnn1-c1ccc2c(c1)OCCO2)N1CCC(n2c(=O)[nH]c3ccccc32)CC1 (stereo not drawn)	CF NFkB block 86, Peg3 prom inh 75, KKLEB cytotox -84 (no result: MITF TRPM1 inh)
Cc1c(C)c2ccc(OCC(=O)N3C[C@H]4C[C@@H](C3)c3cccc(=O)n3C4)c(C)c2oc1=O	none
CC(=O)O/C(=C1\CC2C3CC=C4CC(OC(C)=O)CCC4(C)C3CCC2(C)C1=O)C(F)(F)F (stereo not drawn)	Peg3 prom inh 63
Clc1ccc2c(c1)C(c1ccccc1Cl)=NCc1nnc(N3CCN(CCOc4ccccc4)CC3)n1-2	none
COc1ccc(CC2(CCc3ccncc3)C(=O)NC(=O)NC2=O)c(OC)c1	none
COC(=O)C1=C(c2ccc(F)cc2OCc2ccccc2)C[C@@H]2CC[C@H]1N2C(=O)NCc1ccc(C(F)(F)F)cc1	Shn3 inh set2 93
CCCCN1C(=O)/C(=C/C=C/c2ccco2)C(=O)NC1=S	none

Source: PubChem
